The target in the assay is Streptavidin (Streptomyces avidinii) (UniProt P22629). As to the kind of experiment: streptavidin binders on small-molecule microarray, primary screen, artefact control for SMM compound annotation, biophysical, 635/667 nm fluorescence (AID 1147).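 Note: signal reflects streptavidin binding to arrayed compounds as a control protein.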 The following applies: streptavidin binding, higher = more signal.
Chain of Streptavidin (Streptomyces avidinii) (P22629 whole entry, looked up): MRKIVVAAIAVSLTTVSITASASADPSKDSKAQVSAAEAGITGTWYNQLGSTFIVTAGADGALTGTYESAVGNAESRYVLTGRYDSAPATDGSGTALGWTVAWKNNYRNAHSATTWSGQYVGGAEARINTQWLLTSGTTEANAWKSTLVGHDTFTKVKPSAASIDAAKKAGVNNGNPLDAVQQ
The molecule `COCCOC(=O)N1C(=O)[C@@]2(c3cc(C#CC4(O)CCCCCC4)ccc31)[C@H](C(N)=O)[C@H]1C(=O)O[C@H](c3ccccc3)[C@H](c3ccccc3)N1[C@@H]2c1ccccc1OCCO` returned a composite z-score of 0.143. As for `C=CCN1C(=O)[C@@]2(O[C@@H](CCO)[C@H]([Si](C)(C)c3ccc(OC)cc3)[C@H]2C)c2cc(N3C(=O)c4ccccc4Oc4ccccc43)ccc21`, the figure is 0.031; as for `C[C@]1(C(=O)NC2CC2)c2ccccc2C(=O)N(Cc2ccc(OC(F)(F)F)cc2)[C@H]1c1ccc(CO)cc1`, -0.825; as for `CC(C)(C)OC(=O)CC[C@]1(C(=O)N2CCOCC2)N=C(c2ccc(OCCCO)cc2)O[C@H]1c1ccccc1`, 2.02. `C=C[C@@H](C)[C@H](OC(=O)Nc1ccc(SC)cc1)c1ccc(OCCO)cc1` came in with a composite z-score of -0.936. As for `COC(=O)[C@@]1(Cc2ccc(OC)cc2)[C@H]2c3cc(C(=O)N4CCCC4)n(CCc4cc5ccccc5[nH]4)c3C[C@H]2CN1C(=O)c1ccccc1`, the figure is 1.58; as for `C=CCNC(=O)[C@@H]1[C@H]2C(=O)O[C@H](c3ccccc3)[C@H](c3ccccc3)N2[C@H](c2ccc(OCCO)cc2)[C@@]12C(=O)N(C(=O)OCCOC)c1ccc(C#CC3=CCCCC3)cc12`, 0.902. Under `CC(C)C(CO)N1C(=O)[C@]2(C)C3C(=O)OCCC/C=C\[C@H]3OC23C=CCN(c2ccc(Cl)cc2)C(=O)[C@@H]13` (stereo not given in full) stands -0.476; under `C=CC[C@H](OC(=O)Nc1ccc(OC)cc1)c1ccc(O)c2ccccc12`, 0.855; under `COc1cc(CO)cc(I)c1O[C@H]1C=C(C(=O)NCCO)C[C@@H](N(Cc2ccc(F)cc2)C(=O)C2CCCO2)[C@@H]1O` (stereo not given in full), -0.274. Under `CCCC[C@@H]1C[C@H]1[C@@H](NC(=O)c1ccccc1)c1ccc(Cl)cc1` stands -1.33; under `CN(C)CCCNC(=O)[C@@H]1c2ccccc2C(=O)N(CC23CC4CC(CC(C4)C2)C3)[C@H]1c1ccc(CO)cc1`, 1.12. In the case of `CC(=O)N1Cc2ccccc2C[C@]2(N=C(c3ccc(OCCCO)cc3)O[C@@H]2c2ccccc2)C1=O`, the composite z-score was 0.253. As to `C=CCOC(=O)[C@H]1[C@@H]2C(=O)O[C@@H](c3ccccc3)[C@@H](c3ccccc3)N2[C@@H](c2ccc(OCCOC(=O)[C@H]3C[C@H]4C(=O)N[C@@H](Cc5ccccc5)C(=O)N4[C@H]3c3ccc(O)cc3)cc2)[C@]12C(=O)Nc1ccc(I)cc12`, the composite z-score was 0.133.

Molecule `COC(=O)C1(Cc2ccccc2)C=C2C(=C(C(C)C)C(=O)C2C)CN1` (stereo not given) came in with a composite z-score of -0.333.

Molecule `C=CC[C@]12N=C(c3ccc(OCCCO)cc3)O[C@H]1c1ccccc1N(C)C2=O` returned a composite z-score of -0.283.

As for `CC=CC(O)C1C=CC2C(=O)N(C)C(=O)C2N1N1CCCCC1` (stereo not given), the composite z-score worked out at 0.988. As for `CCCNC(=O)[C@@]1(c2ccc([N+](=O)[O-])cc2)CC(=O)N(C2CCCCC2)[C@@H]1c1ccc(CO)cc1I`, the figure is 0.277; as for `O=C1C[C@@](C(=O)NCC(F)(F)F)(c2ccc([N+](=O)[O-])cc2)[C@@H](c2ccc(CO)cc2)N1C1CCCCC1`, 0.579. The molecule `CCOC(=O)C[C@H]1[C@H](OC(=O)c2ccccc2-c2ccccc2)[C@@H](NC(=O)CC(C)C)c2cc(OCCCO)ccc2N1C(=O)c1ccc2ccccc2n1` came in with a composite z-score of 0.543.

Consider `COc1ccc(C(O)C2C=CC3C(=O)N(C)C(=O)C3N2N2CCCCC2)cc1` (stereo not given), for which the composite z-score turned out to be 1.54.

As for `CCCCC(CC)C(O)C1C=CC2C(=O)N(c3ccccc3)C(=O)C2N1Nc1ccc([N+](=O)[O-])cc1` (stereo not given), the composite z-score turned out to be 1.41.

Molecule `C=C(C(=O)CC[C@H](OC(C)=O)c1cccc(OCCO)c1)C(C)C` had a composite z-score of -0.608. Regarding `C=C(/C(=C/C[C@@H](OC(=O)c1ccncc1)c1ccccc1OCCO)c1cc(C(=O)OC)ccc1OC)C(C)C`, the composite z-score was 0.187. Under `COc1ccc([Si](C)(C)[C@H]2[C@H](CCn3cc([C@H](O)c4ccccc4)nn3)O[C@@]3(C(=O)N(Cc4ccc(N5CCOC5=O)cc4)c4ccccc43)[C@@H]2C)cc1` stands -0.303; under `CC(C)OC(=O)CC(=O)CC(O)c1cccc(C#N)c1` (stereo not given), 1.35; under `COc1cc(CO)cc(I)c1O[C@H]1C=C(C(=O)NCCO)C[C@@H](NCc2ccccc2F)[C@@H]1O`, -0.0401. The molecule `CC(C)CN1C(=O)[C@@]2(Cc3ccccc31)c1ccccc1C(=O)N(Cc1ccccc1C(F)(F)F)[C@H]2c1ccc(CO)cc1` registered a composite z-score of -0.0961. As for `CCOC(=O)[C@@H]1[C@@H]2C(=O)N(CC)C(=O)[C@@H]2C[C@@H]1Sc1ccccc1`, the figure is 0.603; as for `C=CC[C@@H](OC(=O)Nc1ccc(OC)cc1)c1ccc(OCCO)cc1`, -1.21.

These data come from PubChem BioAssay.
